Hits are enriched below; roughly 0.93% of the tested compounds scored in any of these assays.
HIV TAR-Tat: HIV-1 TAR-Tat binding disruption. HIV-1 TAR RNA, Tat peptide displacement FRET; stronger effect = higher value. z-score (test concentration not listed). actives 0.6% (n = 100,000); active means z-score of 3 or more in at least 2 runs
CDC25B CDK2 inh: human CDC25B-CDK2/CyclinA binding inhibition; P30305+P24941; HTRF CDC25B-CDK2/CyclinA binding, anti-His/anti-Flag; stronger effect = higher value; z-score (concentration not given with the values); actives 0.72% (n = 94,000); AID 1259370; in the data active means z-score above about 3.2
Large screens that a line does not name were inactive.

COc1cc2nc(Nc3ccc(F)cc3)nc(N)c2cc1OC	CDC25B CDK2 inh 12.8
CN1CCN(c2cc(NCCN3CCCC3)c3c4c(onc24)-c2ccccc2C3=O)CC1	none
CCC(C)Nc1ncnc2sc(C(=O)O)c(C)c12 (stereo unspecified)	none (no result: CDC25B CDK2 inh)
CC(CCc1ccccc1)N1C(=S)NC2C=C(Cl)C=CC21 (stereo unspecified)	CDC25B CDK2 inh 3.6 (no result: HIV TAR-Tat)
O=C1c2cccnc2C(=O)N1Cc1ccc(S(=O)(=O)N2CC=C(c3ccccc3)CC2)cc1	none (no result: CDC25B CDK2 inh)
CCOc1ccc(N2C(=O)c3cccnc3C2Nc2ccc(Br)cc2)cc1 (stereo unspecified)	none
S=C(Nc1ccc2nc3c4ccccc4c4ccccc4c3nc2c1)N1CCOCC1	none (no result: HIV TAR-Tat)
O=C(Cn1ncc2c(=O)oc3ccccc3c21)Nc1nccs1	none
CCN(CC)S(=O)(=O)c1ccc2c(c1)N(CC(=O)N1CCCCC1)C(=O)CS2	none
Cc1c(C(=O)O)sc2ncnc(NCC3CCCO3)c12 (stereo unspecified)	none (no result: CDC25B CDK2 inh)
O=C1Nc2cc(Cl)ccc2SC2CCCCC2O1 (stereo unspecified)	CDC25B CDK2 inh 20 (no result: HIV TAR-Tat)
CN(CC(=O)N1CCc2ccccc2C1)S(=O)(=O)c1ccc2c(c1)CCCC(=O)N2	none (no result: CDC25B CDK2 inh)
Cc1nn(C(=O)C2CC2)c(C)c1S(=O)(=O)N1CCc2ccccc2C1	none (no result: CDC25B CDK2 inh)
Cc1c(C(=O)Nc2ccc(F)cc2)sc2nc[nH]c(=O)c12	none (no result: CDC25B CDK2 inh)
Cc1nn(-c2nc3ccccc3s2)c2c1C(c1cccc(F)c1F)CC(=O)N2 (stereo unspecified)	none
CCOC(=O)c1c(N)n(-c2ccc(C)c(C)c2)c2nc3ccccc3nc12	none
O=C1c2ccccc2C(=O)N1c1cccc(-c2csc(Nc3cccc4ccccc34)n2)c1	CDC25B CDK2 inh 18.8 (no result: HIV TAR-Tat)
O=c1[nH]c2ccc(S(=O)(=O)N3CCN(c4ccccc4)CC3)cc2[nH]c1=O	none (no result: HIV TAR-Tat)
CCCNC(=S)Nc1ccc2nc3c4ccccc4c4ccccc4c3nc2c1	CDC25B CDK2 inh 11.3 (no result: HIV TAR-Tat)
Nc1ccc(O)c(C(=O)O)c1	HIV TAR-Tat 21.4 (no result: CDC25B CDK2 inh)
Cn1c(SCc2ccc(F)cc2)nc(=O)c2c1NC(=O)CC2c1cccc(O)c1 (stereo unspecified)	none
Cc1ccc(C2CC(=O)N3CN(CCC(C)C)CSC3=C2C#N)cc1 (stereo unspecified)	CDC25B CDK2 inh 5.21
C=CCSc1nc2c(c(=O)[nH]1)C(c1ccc(O)c(O)c1)CC(=O)N2 (stereo unspecified)	HIV TAR-Tat 19, CDC25B CDK2 inh 16
Cc1ccc(N(C)S(=O)(=O)c2cc(-c3onc(C)c3C)ccc2C)cc1	none (no result: CDC25B CDK2 inh)
CC(C)Sc1ncc(Cl)c(C(=O)N(Cc2ccco2)C2CCS(=O)(=O)C2)n1 (stereo unspecified)	none
COc1ccc(Br)cc1C1CC(=O)N2CN(C3CCCCC3)CSC2=C1C#N (stereo unspecified)	none
Cc1nc2sccn2c1C(=O)NN	CDC25B CDK2 inh 15 (no result: HIV TAR-Tat)
Cc1c(C(=O)N2CCN(c3ccccc3)CC2)sc2ncnc(N3CCN(c4ccccn4)CC3)c12	none
COc1cc(C2CC(=O)N3CN(Cc4ccco4)CSC3=C2C#N)ccc1OCc1ccccc1 (stereo unspecified)	none
Cc1cc(-c2ccc(C)c(S(=O)(=O)Nc3cc(F)ccc3F)c2)on1	none (no result: CDC25B CDK2 inh)
O=C(Nc1ccc(Br)cc1)c1cccc(-n2cnnc2)n1	none (no result: CDC25B CDK2 inh)
CCN1CCc2c(sc(-n3cccc3)c2CNC(=O)Nc2cccc(Br)c2)C1	none (no result: CDC25B CDK2 inh)
Cn1c(SCc2cc(=O)n3nc(-c4ccco4)sc3n2)nc2sc3c(c2c1=O)CCCC3	none
O=C(CSc1nc2c(c(=O)[nH]1)CCCC2)Nc1ccccc1Cl	none
O=C(Nc1cccc(-c2nc3ncccc3o2)c1)c1cccc2c(Br)cccc12	none (no result: HIV TAR-Tat)
O=C(COC(=O)c1cccs1)c1ccc(Cl)cc1	CDC25B CDK2 inh 17 (no result: HIV TAR-Tat)
O=c1c(O)c(-c2ccc(O)c(O)c2)oc2cc(O)ccc12	none (no result: CDC25B CDK2 inh)
COc1cc(OC)cc(C(=O)Nc2nc3c(s2)Cc2cc(OC)ccc2-3)c1	none
N.N.O=C(O)C1(C(=O)O)CCC1.[Pt+2]	CDC25B CDK2 inh active (no result: HIV TAR-Tat)
Cc1cccc(N2CSC3=C(C#N)C(c4ccc(F)cc4)CC(=O)N3C2)c1 (stereo unspecified)	CDC25B CDK2 inh 4.1
Cn1c(=O)c2cn3c(c2n(C)c1=O)C(c1cccc(O)c1)Nc1ccccc1-3 (stereo unspecified)	none
S=c1n(-c2ccccc2)sc(=NC(=Nc2ccccc2)c2ccccc2)n1-c1ccccc1	none (no result: HIV TAR-Tat)
COc1ccc(C2NC(=O)c3c(sc4c3CC(C)(C)OC4)N2)cc1 (stereo unspecified)	none
O=C1NC(c2cccnc2)c2c1n[nH]c2-c1ccco1 (stereo unspecified)	CDC25B CDK2 inh 8.9
COc1ccc(N2CSC3=C(C#N)C(c4cc(Br)ccc4OC)CC(=O)N3C2)cc1 (stereo unspecified)	CDC25B CDK2 inh 5.4
CCn1cnc2cc(NCc3ccco3)ccc21	CDC25B CDK2 inh 15.7
COc1ccc(NC(=O)Cn2nc3c(cc2=O)CCC3)cc1Cl	HIV TAR-Tat 13.3
O[C@H]1C=C2CCN3Cc4cc5c(cc4C(C23)[C@@H]1O)OCO5 (stereo partly specified)	HIV TAR-Tat 20 (no result: CDC25B CDK2 inh)
Cc1ccc2nc(NC3=NCN(C(C)C)CN3)nc(C)c2c1	CDC25B CDK2 inh 8.1
O=C(NCc1nnnn1-c1ccccc1)Nc1cccc(Cl)c1	none (no result: CDC25B CDK2 inh)
O=c1c2c3c(sc2ncn1Cc1c(F)cccc1F)CCCC3	none (no result: CDC25B CDK2 inh)
Cn1c(=O)oc2cc(S(=O)(=O)N(Cc3ccco3)C(=O)c3ccco3)ccc21	none
CCOC(=O)N1CCN(S(=O)(=O)c2ccc3c4c2CC(=O)N4CC(C)S3)CC1 (stereo unspecified)	none (no result: CDC25B CDK2 inh)
CCOC(=O)Cn1cnc2nn(-c3ccccc3)cc2c1=O	HIV TAR-Tat 5.1
COc1cccc(/C=C2/N=C(c3cccs3)OC2=O)c1OC	none (no result: HIV TAR-Tat)
CC(C)C(NS(=O)(=O)c1cccs1)C(=O)NCc1ccco1 (stereo unspecified)	none (no result: CDC25B CDK2 inh)
CCOCCCNc1cc(N2CCC(C)CC2)c2noc3c2c1C(=O)c1ccccc1-3	none
O=C(CSc1ccc([N+](=O)[O-])cc1Cl)NCc1ccccc1	CDC25B CDK2 inh 14.8 (no result: HIV TAR-Tat)
COc1ccc(C(=O)COC(=O)c2cc(-c3ccc(C)cc3)nc3c(C)cccc23)cc1	none (no result: HIV TAR-Tat)
COc1ccccc1C(=O)CN1C=NS(=O)(=O)c2ccccc21	none (no result: CDC25B CDK2 inh)
COc1ccc(OC)c(C2CC(=O)N3CN(c4ccc(Br)cc4)CSC3=C2C#N)c1 (stereo unspecified)	CDC25B CDK2 inh 4.5
O=C1c2ccccc2-c2onc3c(N4CCCCC4)cc(NCCO)c1c23	HIV TAR-Tat 22.9
CC(C)(C)c1ccc(-c2nc3n(c(=O)c2C#N)CCCS3)cc1	none
CCOC(=O)N1CCc2c(sc(N)c2C#N)C1	CDC25B CDK2 inh 5.74 (no result: HIV TAR-Tat)
O=C(O)c1nccnc1C(=O)NCc1ccncc1	none (no result: HIV TAR-Tat)
O=C(CCCn1ccc2cc(S(=O)(=O)N3CCCC3)ccc21)NCc1ccc2c(c1)OCO2	none (no result: CDC25B CDK2 inh)
Cc1c(C(=O)O)sc2ncnc(Nc3cccc(Cl)c3)c12	HIV TAR-Tat 21 (no result: CDC25B CDK2 inh)
N=C1SCC(=O)N1c1ccc(Cl)c(Cl)c1	none (no result: HIV TAR-Tat)
Cc1noc2nc(C(=O)O)nc(N3CCCC3)c12	none
Cc1cc(NS(=O)(=O)c2cc(-c3ccc(=O)[nH]n3)cc(C)c2C)ccc1Br	none (no result: CDC25B CDK2 inh)
Nc1cccc(/C=C/c2nc3ccc(N)cc3[nH]2)c1	CDC25B CDK2 inh 12
COc1ccc(C2CC(=O)N3CN(C(C)c4ccccc4)CSC3=C2C#N)cc1OC (stereo unspecified)	CDC25B CDK2 inh 5.51
CCc1noc2nc(C)nc(N3CCCC(C(=O)NC4CC4)C3)c12 (stereo unspecified)	none (no result: CDC25B CDK2 inh)
COc1cccc(C2CC(=O)N3CN(c4ccc(OC)cc4OC)CSC3=C2C#N)c1 (stereo unspecified)	CDC25B CDK2 inh 5.9
CCOC(=O)c1c(C)sc([N+](=O)[O-])c1O	none
COc1cccc(C2CC(=O)N3CN(Cc4ccco4)CSC3=C2C#N)c1OC (stereo unspecified)	CDC25B CDK2 inh 3.4
CC(C)CNS(=O)(=O)c1ccc(S(=O)(=O)N2CCN(c3ncccn3)CC2)cc1	none
Cc1ccc(Cc2nnc(-c3ccc(N)cc3Cl)o2)cc1	none (no result: CDC25B CDK2 inh)

Screening data (PubChem BioAssay)
